For test [1], the target named is Albumin (Bos taurus) (UniProt P02769). Nature of the test: bovine serum albumin binders on microarray, profiling panel, artefact control for SMM control protein annotation, biochemical, small-molecule microarray, Alexa647 label, 635/667 nm fluorescence (AID 1118).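 Also: score merges 667 nm emission intensity and signal-to-noise per printed compound spot.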 To be noted: BSA-A647 binding, fluorescence 635 nm, higher = more signal.
Test [2] is described as follows: small-molecule microarray binders of probe aXIP, primary screen, biochemical, NeuroSMM set, 635/667 nm fluorescence (AID 1119).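 Also: probe is the protein aXip251-270 applied at 1 µg/mL to compound-printed slides; binding of probe to printed compounds measured as 667 nm fluorescence plus signal to noise.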 To be noted: higher = more signal, called active from +8 up or from −8 down.
A short description of test [3]: small-molecule binders of probe aNOTCH3, primary screen, biochemical, small-molecule microarray, 635/667 nm fluorescence (AID 1120).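 Also: probe is a biotin-tagged antibody raised against NOTCH3 rather than NOTCH3 protein; score merges spot fluorescence near 667 nm with spot signal to noise.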 Particulars: higher = more signal.
A short description of test [4]: small-molecule binders of probe aNOTCH2, primary screen, biochemical, small-molecule microarray, 635/667 nm fluorescence (AID 1121).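 Also: score merges feature fluorescence read at 667 nm with its signal to noise.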 To be noted: higher = more signal.
Test [5] addresses Carbonic anhydrase 2 (Homo sapiens) (UniProt P00918). Nature of the test: CAII small-molecule binders, profiling panel, biochemical, small-molecule microarray, Alexa647-labelled CAII (AID 1122). Particulars: CAII-A647 binding fluorescence, higher = more signal.
The nature of test [6]: COS7 lysate on small-molecule microarray, probe aHis, 635 nm (AID 1123).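 Also: z-score combines 667nm fluorescence intensity with signal-to-noise per printed compound spot.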 Particulars: COS7 cell lysate, fluorescence, higher = more signal.
The nature of test [7]: compound binding in COS7 lysate, probe aLAP1, primary screen, cell lysate, small-molecule microarray (AID 1124).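 Also: lysate comes from COS7 cells expressing LAP1 and is applied at 0.3 µg/mL; score merges spot fluorescence near 667 nm with signal-to-noise over triplicate slides.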 Particulars: probe aLAP1, fluorescence, higher = more signal.
Test [8] relates to Sam68 (KHDRBS1). The test is described as follows: Sam68 small-molecule binders, primary screen, biochemical, small-molecule microarray, 635 nm fluorescence (AID 1125).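 Also: score merges 667 nm channel intensity with signal to noise over triplicate slides.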 Particulars: small-molecule microarray binding, higher = more signal.
For test [9], the system named is Chordin-like protein 2 (CHRDL2). Nature of the test: CHRDL2 small-molecule binders, primary screen, biochemical, small-molecule microarray, 635 nm fluorescence (AID 1126).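 Also: printed compound slides probed with Chrdl2 protein at 4 µg/mL for 1 h at 4 C; score merges 667 nm emission intensity with signal to noise over three replicate slides.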 Particulars: small-molecule microarray binding, fluorescence 635 nm; higher = more signal.
In test [10] the target is Concanavalin-A (Canavalia ensiformis) (UniProt P02866). The test is described as follows: ConA small-molecule binders, primary screen, artefact control for SMM control protein annotation, biochemical, small-molecule microarray, Alexa647 label, 635 nm (AID 1127).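 Also: z combines 667 nm emission intensity with signal-to-noise across three replicate slides.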 To be noted: ConA-A647 binding fluorescence, higher = more signal.
The nature of test [11]: anti-His antibody binders, primary screen, artefact control for SMM control protein annotation, biochemical, small-molecule microarray, 635 nm fluorescence (AID 1128).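 Also: score merges feature fluorescence with signal-to-noise for each printed compound spot.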 To be noted: anti-His Alexa647 antibody binding, higher = more signal.
In test [12] the test system is Human papillomavirus type 1a E7 protein (residues 1-88). The test is described as follows: HPV1a E7 small-molecule binders, primary screen, biochemical, small-molecule microarray, residues 1-88, 635 nm (AID 1129). Particulars: small-molecule microarray binding, fluorescence 635 nm; higher = more signal.
Test [13] has as its target Focal adhesion kinase 1 (Homo sapiens) (UniProt Q05397). Nature of the test: small-molecule microarray binders of FAK, primary screen, biochemical, 635/667 nm fluorescence, BSA, DTT (AID 1130).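 Also: composite of spot emission at 667 nm and signal to noise over triplicate slides.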 Particulars: PTK2 binding, 635 nm fluorescence, higher = more signal.
The subject of test [14] is Fibrinogen (Alexa647-labelled). Nature of the test: fibrinogen binders on compound microarrays, profiling panel, artefact control for SMM control-protein annotation, biochemical, small-molecule microarray, 635/667 nm fluorescence (AID 1131).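 Also: z-score merges 667 nm fluorescence with per-spot signal-to-noise over triplicate slides.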 Particulars: fibrinogen-A647 binding fluorescence, higher = more signal.
Test [15] deals with Follistatin (Homo sapiens) (UniProt P19883). The test is described as follows: follistatin binders on small-molecule microarrays, primary screen, biochemical, small-molecule microarray, 635/667 nm fluorescence (AID 1132). To be noted: FST binding, 635 nm fluorescence, higher = more signal.
Test [16] deals with Fibroblast growth factor 2 (Homo sapiens) (UniProt P09038). The test is described as follows: FGF2 binders on small-molecule microarrays, primary screen, biochemical, small-molecule microarray, 635/667 nm fluorescence (AID 1133). To be noted: small-molecule microarray binding, FGF2, fluorescence 635/667; higher = more signal.
A short description of test [17]: mitochondrial membrane potential change in A549 cells, profiling panel, cell-based, JC-1 fluorescence, basal, 24 h, 100 nL (AID 1138).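 Also: A549 lung adenocarcinoma cells under basal conditions with no added stimulus; test concentration not given here.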 Particulars: higher = more signal.
In test [18] the test system is Lefty1. Nature of the test: Lefty1 binders on small-molecule microarrays, primary screen, biochemical, small-molecule microarray, 635/667 nm fluorescence (AID 1139). Particulars: small-molecule microarray binding, fluorescence 635/667; higher = more signal.
In test [19] the test system is wheat germ agglutinin (Triticum aestivum), Alexa647-labelled. The test is described as follows: wheat germ agglutinin binders on compound microarrays, profiling panel, artefact control for SMM control-protein annotation, biochemical, small-molecule microarray, 635/667 nm fluorescence (AID 1140).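 Also: score merges 667 nm feature emission with signal to noise over triplicate slides.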 To be noted: WGA-A647 binding, 635 nm fluorescence, higher = more signal.

For test [20], the target named is Luciferin 4-monooxygenase (Photinus pyralis) (UniProt P08659). Nature of the test: firefly luciferase enzyme inhibitors, primary screen, biochemical, luminescence, purified enzyme, 2006 set (AID 1141).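 Also: cell-free assay with purified firefly luciferase at 100 ng per well in PBS; test concentration not given here.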 To be noted: SteadyGlo luminescence, 30 min, higher = more signal, called active from +8 up or from −8 down.

Calls of active or inactive are those of the source.

Focal adhesion kinase 1 (Homo sapiens), sequence (Q05397 whole entry, looked up): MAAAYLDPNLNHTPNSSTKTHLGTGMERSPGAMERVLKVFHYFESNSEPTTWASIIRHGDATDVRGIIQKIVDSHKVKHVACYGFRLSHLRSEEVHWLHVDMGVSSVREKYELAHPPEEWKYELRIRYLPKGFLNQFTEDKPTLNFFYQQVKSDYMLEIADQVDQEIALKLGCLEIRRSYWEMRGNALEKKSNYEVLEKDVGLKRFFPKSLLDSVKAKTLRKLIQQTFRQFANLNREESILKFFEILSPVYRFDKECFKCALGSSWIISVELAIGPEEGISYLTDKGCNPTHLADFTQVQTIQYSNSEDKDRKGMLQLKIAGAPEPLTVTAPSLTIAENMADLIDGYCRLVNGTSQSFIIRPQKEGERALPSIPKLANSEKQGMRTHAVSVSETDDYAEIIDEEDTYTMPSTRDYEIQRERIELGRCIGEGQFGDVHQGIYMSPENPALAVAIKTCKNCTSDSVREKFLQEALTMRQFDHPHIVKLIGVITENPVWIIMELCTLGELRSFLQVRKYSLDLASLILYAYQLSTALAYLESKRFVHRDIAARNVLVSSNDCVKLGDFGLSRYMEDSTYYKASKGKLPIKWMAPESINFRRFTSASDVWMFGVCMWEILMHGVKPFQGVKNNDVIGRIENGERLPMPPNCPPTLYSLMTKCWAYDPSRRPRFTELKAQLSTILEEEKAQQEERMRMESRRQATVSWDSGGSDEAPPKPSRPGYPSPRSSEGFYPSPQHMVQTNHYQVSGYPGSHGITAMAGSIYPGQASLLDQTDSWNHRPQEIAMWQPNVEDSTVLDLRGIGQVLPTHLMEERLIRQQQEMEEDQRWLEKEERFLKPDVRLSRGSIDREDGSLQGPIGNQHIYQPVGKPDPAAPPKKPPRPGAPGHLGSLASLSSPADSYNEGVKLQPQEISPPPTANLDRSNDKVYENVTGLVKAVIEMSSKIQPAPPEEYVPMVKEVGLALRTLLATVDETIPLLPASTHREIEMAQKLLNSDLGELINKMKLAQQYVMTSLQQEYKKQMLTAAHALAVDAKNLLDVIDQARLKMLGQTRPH
Fibroblast growth factor 2 (Homo sapiens), sequence (P09038 whole entry, looked up): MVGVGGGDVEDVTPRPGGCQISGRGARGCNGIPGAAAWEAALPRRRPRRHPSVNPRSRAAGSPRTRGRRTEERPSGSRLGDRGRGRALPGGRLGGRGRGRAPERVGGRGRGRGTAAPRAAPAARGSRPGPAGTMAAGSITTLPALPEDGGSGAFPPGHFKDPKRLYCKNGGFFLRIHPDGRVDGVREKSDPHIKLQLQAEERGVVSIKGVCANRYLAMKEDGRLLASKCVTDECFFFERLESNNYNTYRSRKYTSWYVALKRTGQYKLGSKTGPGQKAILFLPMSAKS
Follistatin (Homo sapiens), sequence (P19883 whole entry, looked up): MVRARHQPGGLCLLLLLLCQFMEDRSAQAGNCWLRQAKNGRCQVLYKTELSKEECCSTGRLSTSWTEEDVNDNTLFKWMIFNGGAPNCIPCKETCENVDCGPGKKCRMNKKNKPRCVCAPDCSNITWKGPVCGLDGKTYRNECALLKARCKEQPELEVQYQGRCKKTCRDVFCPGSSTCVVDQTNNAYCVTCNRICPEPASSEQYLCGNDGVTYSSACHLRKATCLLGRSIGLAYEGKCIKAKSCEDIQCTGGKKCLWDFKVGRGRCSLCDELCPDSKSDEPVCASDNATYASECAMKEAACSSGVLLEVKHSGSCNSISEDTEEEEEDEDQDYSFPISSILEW
Concanavalin-A (Canavalia ensiformis), sequence (P02866 whole entry, looked up): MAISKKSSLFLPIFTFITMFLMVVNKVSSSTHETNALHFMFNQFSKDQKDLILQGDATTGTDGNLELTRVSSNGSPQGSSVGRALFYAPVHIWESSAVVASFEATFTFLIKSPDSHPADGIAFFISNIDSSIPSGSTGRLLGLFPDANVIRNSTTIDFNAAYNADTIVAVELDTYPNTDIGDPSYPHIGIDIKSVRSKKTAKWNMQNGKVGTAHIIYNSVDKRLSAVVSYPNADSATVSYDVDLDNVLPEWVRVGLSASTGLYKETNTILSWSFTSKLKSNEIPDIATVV
Luciferin 4-monooxygenase (Photinus pyralis), sequence (P08659 whole entry, looked up): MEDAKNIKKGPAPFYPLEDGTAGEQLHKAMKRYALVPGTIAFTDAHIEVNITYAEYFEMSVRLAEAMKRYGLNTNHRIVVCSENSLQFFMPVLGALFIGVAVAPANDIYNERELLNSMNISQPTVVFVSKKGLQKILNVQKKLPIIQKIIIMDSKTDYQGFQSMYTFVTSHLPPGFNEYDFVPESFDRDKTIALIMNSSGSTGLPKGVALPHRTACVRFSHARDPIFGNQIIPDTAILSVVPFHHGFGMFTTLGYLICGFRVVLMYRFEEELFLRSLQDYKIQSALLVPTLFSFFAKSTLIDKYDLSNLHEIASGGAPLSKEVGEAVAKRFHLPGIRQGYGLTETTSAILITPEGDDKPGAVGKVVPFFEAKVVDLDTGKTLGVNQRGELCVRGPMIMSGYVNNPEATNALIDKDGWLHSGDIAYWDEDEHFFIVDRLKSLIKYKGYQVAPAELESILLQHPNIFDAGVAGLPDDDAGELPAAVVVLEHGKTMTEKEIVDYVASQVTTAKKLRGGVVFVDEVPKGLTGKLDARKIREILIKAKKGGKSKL
Albumin (Bos taurus), sequence (P02769 whole entry, looked up): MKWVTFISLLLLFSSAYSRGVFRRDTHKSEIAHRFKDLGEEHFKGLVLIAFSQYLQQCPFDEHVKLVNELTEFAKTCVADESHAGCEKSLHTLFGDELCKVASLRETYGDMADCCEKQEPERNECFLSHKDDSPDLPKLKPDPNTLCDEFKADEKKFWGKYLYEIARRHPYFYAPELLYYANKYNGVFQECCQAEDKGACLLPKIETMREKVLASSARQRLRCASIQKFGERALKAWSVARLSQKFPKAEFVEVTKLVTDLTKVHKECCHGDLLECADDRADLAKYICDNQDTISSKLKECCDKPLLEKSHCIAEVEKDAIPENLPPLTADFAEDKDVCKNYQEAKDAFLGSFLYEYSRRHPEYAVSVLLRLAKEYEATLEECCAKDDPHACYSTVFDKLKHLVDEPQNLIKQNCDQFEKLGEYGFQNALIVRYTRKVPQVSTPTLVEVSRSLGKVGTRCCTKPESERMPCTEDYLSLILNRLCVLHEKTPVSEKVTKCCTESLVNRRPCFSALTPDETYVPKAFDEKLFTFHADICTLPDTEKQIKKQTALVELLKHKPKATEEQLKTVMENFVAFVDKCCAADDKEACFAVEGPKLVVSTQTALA

Regarding `C=CCC(OC(C)=O)[C@@H]1[C@@H](N(Cc2cccc3ccccc23)C(=O)Cc2ccc(F)cc2)c2cc(OCCCO)ccc2N1C(=O)c1ccc2ccccc2c1` (stereo not given in full), the composite z-score was -0.0241 in test [1]; -0.0111 in test [3]; -0.104 in [4]; -0.0968 in [5]; 0.0036 in test [6]; -0.353 in [7]. The composite z-score in [8] is -0.0562; in test [9] it was 0.235; in [10] it was -0.15; in [11] it was 0.301; in [12], -0.247; in test [13], 0.114. Moreover, the composite z-score was 0.131 in [14]; 0.7 in [15]; -0.328 in test [16]; 0.117 in test [18]; 0.0096 in test [19]. Further, in test [2], the composite Z-score was -0.748 (inactive). Moreover, the results for the z-score in test [17] and in test [20] were 1.03 and 0.739 (inactive), respectively.
For the compound `COc1ccc([Si](C)(C)[C@@H]2[C@@H](CC(=O)N(CCO)Cc3ccccc3)O[C@]3(C(=O)N(Cc4cccc(N5CCCCC5=O)c4)c4ccccc43)[C@H]2C)cc1`, the composite z-score was 0.11 in [1]; -0.22 in [3]; -0.131 in test [4]; 0.52 in test [5]; 1.86 in test [6]; -0.104 in test [7]. Also, the composite z-score in test [8] came to 0.646; in [9], 0.905; in test [10] it was 1.03; in [11], 0.112; in test [12], 0.869; in test [13], 0.518. Besides, the composite z-score in test [14] is -0.451; in test [15], 1.15; in test [16], 0.361; in [18] it was 1.46; in [19] it was 0.349. Further, in test [2], the composite Z-score was 0.42 (inactive). Further, the z-score in [17] is -0.171; in [20], 0.151 (inactive).
With `CC[C@@H]1C=C(C(=O)O)[C@H](c2ccccc2)N1S(=O)(=O)c1ccc(C)cc1`, the composite z-score was 1.08 in test [1]; 0.191 in [3]; 0.0167 in test [4]; 0.8 in [5]; 2.24 in test [6]; 1.38 in [7]. The composite z-score in test [8] is 0.95; in [9] it was -0.535; in [10], 1.12; in [11] it was 2.57; in test [12], 1.17; in [13] it was 0.178. The composite z-score in test [14] is 0.594; in test [15] it was -0.0393; in test [16], -0.241; in test [18], 0.362; in test [19], 1.05. The composite Z-score in test [2] is -0.12 (inactive). In addition, the z-score in [17] was -0.719; in test [20], 1.09 (inactive).
With `CC(C)N1CC=CC23O[C@@H]4C=CCCOC(=O)C4[C@H]2C(=O)N(CCCO)[C@@H]3C1=O` (stereo not given in full), the composite z-score is -0.682 in [1]; -0.112 in [3]; -0.0995 in test [4]; 0.734 in [5]; -0.192 in [6]; 0.303 in test [7]. Also, the composite z-score is 0.334 in test [8]; -0.347 in test [9]; -0.0639 in test [10]; 0.939 in [11]; -0.0707 in test [12]; 0.248 in [13]. In addition, the composite z-score is -1.09 in test [14]; -0.0801 in test [15]; -0.565 in test [16]; -0.0004 in [18]; -0.467 in test [19]. In addition, the composite Z-score in test [2] was -0.472 (inactive). Further, the z-score was -1.31 in test [17] and 0.0763 (inactive) in test [20].
On to `C=C(C(=O)CC[C@H](OC(=O)c1ccccc1-c1ccccc1C(=O)O)c1cccc(OCCO)c1)C(C)C`, for which the composite z-score in test [1] is 0.688; in test [3] it was -0.185; in test [4], -0.162; in [5] it was 0.696; in test [6] it was 0.715; in [7], 0.2. Also, the composite z-score in test [8] was -0.192; in test [9], -0.0748; in test [10], 0.0561; in test [11] it was 0.0001; in [12] it was -0.399; in test [13] it was 0.0444. Also, the composite z-score in test [14] was found to be 0.0591; in [15] it was 0.319; in test [16], 0.85; in test [18] it was 0.485; in test [19] it was 0.36. Further, the composite Z-score in test [2] is -0.302 (inactive). In addition, the z-score is -0.697 in test [17] and -0.373 (inactive) in test [20].
Regarding `Oc1ccc2cc[n+](Cc3cc4c(cc3Br)OCO4)cc2c1`, the composite z-score in test [1] is -1.19; in [3] it was -0.333; in test [4], -0.108; in test [5], 0.908; in test [6], -0.129; in [7], -0.127. Moreover, the composite z-score is -0.538 in [8]; -0.496 in test [9]; -0.985 in test [10]; -0.706 in [11]; -1.93 in [12]; -0.947 in test [13]. In addition, the composite z-score is -1.38 in [14]; -0.145 in test [15]; -0.387 in test [16]; -1.15 in [18]; 0.136 in test [19]. Also, in test [2], the composite Z-score is -0.399 (inactive). Moreover, the z-score in [17] was 0.938; in test [20] it was -1.13 (inactive).
